HT1080-NT tox: kills 2HG-producing HT-1080-NT fibrosarcoma cells | AID 686970 | actives 1.6% (n = 360,000) | Potency, µM (top dose mostly 46.1 µM), for inactives: top-dose activity, negative = less viability, actives largely listed as cytotoxic | HT-1080-NT fibrosarcoma viability, CellTiter-Glo ATP luminescence, 48 h;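 also: NT is the 2HG producing partner of a matched IDH1 knockdown line; potency is read from the fitted curve at half-maximal effect; 0% = DMSO-treated cells and -100% = media-only wells without cells; nearly all actives have a fitted effect of over 55% in size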
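A 48-hour cytotoxicity screen used HT-1080-NT cells plated 2 hours before compound delivery. ATP-based CellTiter-Glo luminescence measured viability, normalized to DMSO and no-cell controls.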
TGFb inhibitor: inhibitors of TGF-b signaling | HepG2 CAGA-GFP TGF-b/SMAD3 reporter, GFP fluorescence, 18 h; TGF-beta stimulated, 500 pg/mL final | Potency, µM (titrated, usually from 46.1 µM), for inactives: at the top dose activity, negative = inhibition, actives largely listed as inhibitors | actives 1.2% (n = 410,000) | AID 588855; also: potency is read from the fitted curve at half-maximal effect; % is scaled to controls: 0 for no effect and ±100 for the full control effect; nearly all actives have a fitted effect of over 65% in size
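HEPG2 CAGA-GFP cells (1000/well, DMEM with 1% FBS) were pre-incubated 2 h at 37 degrees C, given compound by pin tool, then stimulated with TGF-beta at 500 pg/mL final for 18 h before per-cell GFP fluorescence imaging.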
HepG2 tox: HepG2 cytotoxicity, counter-screen for TGF-b inhibitors | HepG2 CAGA-GFP viability, ATP luminescence, 18 h | actives 0.76% (n = 410,000) | Potency, µM (top dose mostly 46.1 µM), for the others: at the highest dose activity change, negative = cytotoxicity, hits mostly cytotoxic; also: potency is read from the fitted curve at half-maximal effect
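CellTiter-Glo luminescence gave cytotoxicity after 18 hours at 37 degrees C. The cells were HepG2 CAGA-GFP in 1% FBS DMEM, stimulated with 500 pg/mL TGF-beta after compound addition. %Activity was normalised to no-cell wells (complete cell-killing) and DMSO (no toxicity), and curves were fitted and classified.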
HT1080 IDH1KD tx: HT-1080 IDH1 knockdown cell toxicity (counter line); HT-1080 IDH1 knockdown viability, ATP luminescence, 48 h; Potency, µM (doses to about 46.1 µM), for inactives: top-dose activity, negative = toxicity, actives largely listed as cytotoxic; actives 2% (n = 360,000); AID 686971;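 also: potency is read from the fitted curve at half-maximal effect; 0% = DMSO wells and -100% = cell-free medium wells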
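IDH1KD HT-1080 cells, 750/well, RPMI + 5% FBS; compound pinned after 2 h settling; 48 h, 37 °C; CellTiter-Glo luminescence; % activity normalised to DMSO and no-cell wells; curves fitted, classed by r2 and efficacy.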
IL-1B inflam inh: inflammasome signaling inhibition, IL-1 beta readout | THP-1 LPS/ATP IL-1B secretion, AlphaLISA, 16 h; stronger effect = lower value | activity change, % at 57.5 µM | actives 4.7% (n = 360,000) | AID 743279; in the data active = activity change below about -50%; inconclusive = mostly about -30% to -49%; also: % is scaled to controls: 0 for no effect and ±100 for the full control effect
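THP-1 cells pretreated 1 hr with compounds (up to 57.5 uM final), then stimulated with LPS (250 ng/mL final) plus ATP (1.25 mM final); secreted IL-1B measured by AlphaLISA after 16 hr, decreased signal indicating inhibition.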
Giardia killer: Giardia lamblia killing | Giardia lamblia trophozoite viability | activity change, % at 7.66 µM, hits read low | actives 0.15% (n = 340,000) | AID 540267; in the data active = activity change below about -80%; inconclusive = between about -30% and that limit;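 also: parasites exposed to compound for two days anaerobically before the ATP read; % is scaled to controls: 0 for no effect and ±100 for the full control effect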
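Trophozoite viability was measured as ATP-dependent luminescence, read 15-30 min after reagent addition. Before that, parasites at 100 cells/well were exposed to compounds for 48 h, anaerobically, at 37 deg C.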
* hit, by the source's call; ? = inconclusive; · = no result shown; ! = not active in a repeat; [ ] = another dose, or the depositor's remark. Sampled rows, rich in hits. Any-hit rate of the full collection: about 6.5%. Unless noted, calls follow the shape of the dose curve; as a rule, active = well fitted curve in the direction sought with a large enough effect; inconclusive = small, poorly fitted or top-dose-only effect, or another doubt; inactive = no such curve, though single readings can be large; an effect the other way counts as inactive or inconclusive.

SMILES	HT1080-NT tox	TGFb inhibitor	HepG2 tox	HT1080 IDH1KD tx	IL-1B inflam inh	Giardia killer
OCC1(Cc2ccc(Cl)cc2)CCN(Cc2ccccc2F)CC1	?	-10%	-26%	?	-26	-19
O=C(Nc1ccc2oc(-c3ccccc3F)nc2c1)c1ccc([N+](=O)[O-])o1	-2%	7%	-2%	-1%	-3	-96*
O=[N+]([O-])c1ccc(S(=O)(=O)CC(CN2CCOCC2)N2CCOCC2)cc1 (stereo unspecified)	-13%	-4%	-14%	-8%	-74*	-13
C=CCn1c(SCC(=O)Nc2cccc(S(N)(=O)=O)c2)nc2sc(C)c(C)c2c1=O	-8%	-5%	-8%	?	-61*	-10
COc1ccc(C2C(C#N)=C(N)Oc3cc(N)ccc32)cc1 (stereo unspecified)	2%	6%	19%	2%	-3	1
CO/N=C\CC(=O)Nc1ccc(Cl)cc1Cl	?	-16%	1%	8.2µM*	1	5
CN(CCO)c1ccc2c(c1)OC[C@@H](Cc1ccccc1)NS2(=O)=O	13%	·	·	7%	41	·
O=S(=O)(NCC(Nc1ccc(Cl)cc1)c1ccccc1)c1ccccc1 (stereo unspecified)	?	?	16µM*!	?	-92*	2
O=C(CSc1ncccc1-c1nc2ccccc2[nH]1)NCc1ccco1	?	-7%	-17%	?	-12	-4
COC1=CC(=O)C(C2CC(=O)c3c(O)cc(O)cc3O2)=CC1=O (stereo unspecified)	4%	2%	6%	-3%	-97*	16
N#Cc1c(-c2ccccc2)[nH]c(=S)[nH]c1=O	-2%	-11%	-9%	-2%	-6	-13
CCOC1Cc2ccccc2N(C(N)=O)c2ccccc21 (stereo unspecified)	-3%	9%	-2%	3%	-4	4
CCn1cc2nc(SCC(=O)Nc3ccc(OC)cc3OC)n(Cc3ccc(OC)cc3)c(=O)c2n1	3.7µM*	-2%	2%	5.2µM*	6	13
Cc1cc(=O)[nH]c(N/N=C/c2ccccc2Cl)n1	10%	-23%	-17%	0%	-14	25
CCn1c(SCC(=O)Nc2ccccc2OC)nc2ccccc2c1=O	1%	-18%	-48%	-8%	-72*	-10
CCCCCCCCCCn1ccc(=N)cc1	?	?	-49%	10µM*	-95*	2
COc1ccc(Nc2c3c(nc4ccc(NC(=O)/C=C/c5cccc(OC)c5OC)cc24)CCCC3)cc1OC	·	3.5µM*	-93%	·	·	·
Cc1cc(=O)oc2c(C)c(OC(C)C(=O)NCC(O)c3ccccc3)ccc12 (stereo unspecified)	-3%	-2%	-2%	6%	-25	11
O=S(=O)(NCCN1CCOCC1)c1ccc2c(c1)OCCO2	-1%	2%	-13%	-3%	-74*	-9
CCCCC[C@H](C)N1C[C@H](COCc2ccccc2)Oc2cc(N3CC[C@H](N(C)C)C3)ccc2S1(=O)=O	?	·	·	21µM*	?	·
CC(=O)OCC(=O)Nc1ccc(Br)c(C)c1	-3%	16µM*	-42%	-2%	4	-4
O=C(NCCS(=O)(=O)N1CCN(c2ccccc2F)CC1)C1CC(=O)N(c2ccc(F)cc2)C1 (stereo unspecified)	4%	10%	12%	12%	17	-25
O=C(/C=C/c1ccc2c(c1)OCCCO2)c1ccccc1O	?	8%	18%	?	-28	3
COc1cccc(Oc2ccc(C(F)(F)F)cc2NC(=O)C2=COCCO2)c1	-2%	-19%	-13%	-10%	-29	-22
CN(C)C(=O)c1cccc(-c2cccc(-c3nc(C(=O)NCc4ccccc4)cc4c3[C@@H](CCO)N(S(=O)C(C)(C)C)C4)c2)c1 (stereo partly specified)	?	6%	-3%	?	-55*	·
SMILES	HT1080-NT tox	TGFb inhibitor	HepG2 tox	HT1080 IDH1KD tx	IL-1B inflam inh	Giardia killer
COc1ccc(/C=C/C(=O)Nc2ccc3nc4n(c(=O)c3c2)CCCC4)cc1OC	?	9%	-2%	?	3	-9
COC(=O)C1=C(C)NC2=C(C(=O)CC(C)(C)C2)C1c1cn(Cc2ccc(Br)cc2)nc1-c1ccccc1 (stereo unspecified)	-15%	-11%	-8%	-17%	-13	-5
O=C1Nc2ccccc2N=C(c2ccc3c(c2)OCO3)C1N(CCc1ccccc1)C(=O)CSc1ncccn1 (stereo unspecified)	?	?	-16%	?	?	·
Cc1cc(C)n2nc(C(=O)Nc3ccc4c(c3)OCO4)cc2n1	2%[9.24 µM]	-15%	4%	13%	-24	-11
CCOC(=O)C1=C(C)NC(C)=C(C(=O)OCC)C1c1ccc([N+](=O)[O-])s1	?	?	-49%	?	4	-30
CC(=O)c1c(O)c(C)c(O)c2c1OC1=Cc3c(c(C)nn3C)C(=O)C12C (stereo unspecified)	7%	3%	-1%	-2%	10	·
COC(=O)c1cc(C(=O)c2ccc(Cl)cc2Cl)cn1C	4%	-7%	0%	0%	0	-9
O=C(NCCN1CCOCC1)c1cc(-c2ccccc2)nc2ccccc12	-1%	-1%	-4%	0%	-12	·
COc1ccc(Cl)cc1-c1cc(C(=O)NCc2cc(C(F)(F)F)cc(C(F)(F)F)c2)[nH]n1	21µM*	-23%	-46%	?	0	·
CCCCCC(=O)NC(NC(=S)N1CCOCC1)C(Cl)(Cl)Cl (stereo unspecified)	-1%	?	-31%	-12%	-7	-9
Cc1ccccc1C(=O)Nc1cc(S(=O)(=O)N2CCCCC2)ccc1N1CCN(C)CC1	?	-23%	-28%	-4%	-27	9
O=C(Nc1cccc(S(=O)(=O)N2CCCCC2)c1)c1ccccn1	14%	3%	-2%	14%	-84*	-15
O=C1Cc2ccccc2C(c2c(Cl)cccc2Cl)N1 (stereo unspecified)	2%	-1%	-3%	-21%	18	7
CC(=O)c1ccc(NC(=O)CSc2nnc(Cc3cccn3C)n2-c2ccc(F)cc2)cc1	-2%	-1%	-8%	5%	30	-1
Cc1cc(C)cc(S(=O)(=O)Cc2noc(C(=O)NCc3ccccc3)c2C(=O)NCc2ccccc2)c1	5%	0%	-2%	1%	-20	3
COc1nccnc1NS(=O)(=O)c1ccc(N=Cc2c(C)[nH]n(-c3ccccc3)c2=O)cc1	1%	-2%	4%	-8%	9	5
CCOc1ccc(NC(=O)c2c(Nc3ccccc3C)sc(C(=O)c3ccccc3)c2N)cc1	·	?	-41%	·	·	·
